Assay [1] concerns the target T1, Ephrin type-A receptor 3 (Homo sapiens) (UniProt P29320).
T1 sequence (whole entry): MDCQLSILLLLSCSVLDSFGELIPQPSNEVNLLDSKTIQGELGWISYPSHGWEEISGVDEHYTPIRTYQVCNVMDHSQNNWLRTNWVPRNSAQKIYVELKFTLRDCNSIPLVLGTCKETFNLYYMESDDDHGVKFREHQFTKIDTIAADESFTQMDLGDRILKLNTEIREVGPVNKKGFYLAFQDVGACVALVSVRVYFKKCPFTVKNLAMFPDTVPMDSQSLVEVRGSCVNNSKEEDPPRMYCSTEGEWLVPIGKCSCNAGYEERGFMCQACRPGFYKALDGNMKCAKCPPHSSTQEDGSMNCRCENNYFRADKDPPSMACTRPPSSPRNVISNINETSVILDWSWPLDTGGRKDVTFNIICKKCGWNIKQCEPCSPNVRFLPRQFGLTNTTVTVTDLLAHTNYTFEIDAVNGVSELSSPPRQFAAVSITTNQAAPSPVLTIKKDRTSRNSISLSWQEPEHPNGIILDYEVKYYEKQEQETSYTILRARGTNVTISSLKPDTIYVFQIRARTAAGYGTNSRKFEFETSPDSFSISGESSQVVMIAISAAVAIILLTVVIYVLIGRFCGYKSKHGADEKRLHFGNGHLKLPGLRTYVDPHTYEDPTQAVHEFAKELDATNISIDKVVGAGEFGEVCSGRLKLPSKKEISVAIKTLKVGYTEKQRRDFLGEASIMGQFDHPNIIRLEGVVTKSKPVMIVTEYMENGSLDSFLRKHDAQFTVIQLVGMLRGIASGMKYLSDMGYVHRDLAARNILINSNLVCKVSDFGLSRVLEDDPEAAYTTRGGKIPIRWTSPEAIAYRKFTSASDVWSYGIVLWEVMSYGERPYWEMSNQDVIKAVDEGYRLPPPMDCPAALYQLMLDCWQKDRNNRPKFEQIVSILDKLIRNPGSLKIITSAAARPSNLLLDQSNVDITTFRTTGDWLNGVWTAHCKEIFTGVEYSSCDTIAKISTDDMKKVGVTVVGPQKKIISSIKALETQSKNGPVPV
Conditions: at 10 µM; call rule not given here.

The target in assay [2] is Ephrin type-A receptor 4 (Homo sapiens) (UniProt P54764). To be noted: at 10 µM.
Assay [3] deals with Ephrin type-A receptor 5 (Homo sapiens) (UniProt P54756). Conditions: at 1 µM.
Assay [4] shares this target. Conditions: at 10 µM.
Assay [5] concerns the target Ephrin type-A receptor 7 (Homo sapiens) (UniProt Q15375). To be noted: at 1 µM.
Assay [6] shares this target. To be noted: at 10 µM.
Assay [7] concerns the target T2, Ephrin type-A receptor 8 (Homo sapiens) (UniProt P29322).
T2 sequence (whole entry): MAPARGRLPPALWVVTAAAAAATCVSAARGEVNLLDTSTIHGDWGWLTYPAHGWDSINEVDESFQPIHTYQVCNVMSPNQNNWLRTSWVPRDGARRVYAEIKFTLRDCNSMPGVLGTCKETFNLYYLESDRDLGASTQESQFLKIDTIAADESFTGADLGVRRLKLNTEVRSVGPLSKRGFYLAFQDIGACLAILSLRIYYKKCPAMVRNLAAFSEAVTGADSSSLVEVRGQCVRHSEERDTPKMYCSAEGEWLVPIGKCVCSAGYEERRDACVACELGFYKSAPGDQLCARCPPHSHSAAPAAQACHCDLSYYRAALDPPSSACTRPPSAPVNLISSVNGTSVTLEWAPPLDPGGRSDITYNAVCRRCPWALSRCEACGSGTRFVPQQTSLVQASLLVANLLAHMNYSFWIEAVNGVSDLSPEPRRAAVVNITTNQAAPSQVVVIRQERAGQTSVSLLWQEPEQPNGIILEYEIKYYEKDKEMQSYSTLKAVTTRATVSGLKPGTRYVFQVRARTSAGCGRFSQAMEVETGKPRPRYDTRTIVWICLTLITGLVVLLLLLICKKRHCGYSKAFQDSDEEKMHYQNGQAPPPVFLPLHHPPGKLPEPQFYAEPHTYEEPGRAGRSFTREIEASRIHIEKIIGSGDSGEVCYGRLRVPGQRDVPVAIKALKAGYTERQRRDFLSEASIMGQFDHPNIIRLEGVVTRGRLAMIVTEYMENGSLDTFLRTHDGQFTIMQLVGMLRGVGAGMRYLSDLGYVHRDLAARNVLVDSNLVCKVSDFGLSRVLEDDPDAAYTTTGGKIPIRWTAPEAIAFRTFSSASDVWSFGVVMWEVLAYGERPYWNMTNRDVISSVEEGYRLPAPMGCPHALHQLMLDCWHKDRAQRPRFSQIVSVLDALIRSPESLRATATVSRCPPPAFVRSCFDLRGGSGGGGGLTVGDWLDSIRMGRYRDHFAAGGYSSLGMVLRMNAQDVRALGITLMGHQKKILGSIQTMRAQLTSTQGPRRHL
To be noted: at 1 µM.

Assay [8] has as its target T2, Ephrin type-A receptor 8 (Homo sapiens). To be noted: at 10 µM.
Assay [9] deals with T3, Ephrin type-B receptor 1 (Homo sapiens) (UniProt P54762).
T3 sequence (whole entry): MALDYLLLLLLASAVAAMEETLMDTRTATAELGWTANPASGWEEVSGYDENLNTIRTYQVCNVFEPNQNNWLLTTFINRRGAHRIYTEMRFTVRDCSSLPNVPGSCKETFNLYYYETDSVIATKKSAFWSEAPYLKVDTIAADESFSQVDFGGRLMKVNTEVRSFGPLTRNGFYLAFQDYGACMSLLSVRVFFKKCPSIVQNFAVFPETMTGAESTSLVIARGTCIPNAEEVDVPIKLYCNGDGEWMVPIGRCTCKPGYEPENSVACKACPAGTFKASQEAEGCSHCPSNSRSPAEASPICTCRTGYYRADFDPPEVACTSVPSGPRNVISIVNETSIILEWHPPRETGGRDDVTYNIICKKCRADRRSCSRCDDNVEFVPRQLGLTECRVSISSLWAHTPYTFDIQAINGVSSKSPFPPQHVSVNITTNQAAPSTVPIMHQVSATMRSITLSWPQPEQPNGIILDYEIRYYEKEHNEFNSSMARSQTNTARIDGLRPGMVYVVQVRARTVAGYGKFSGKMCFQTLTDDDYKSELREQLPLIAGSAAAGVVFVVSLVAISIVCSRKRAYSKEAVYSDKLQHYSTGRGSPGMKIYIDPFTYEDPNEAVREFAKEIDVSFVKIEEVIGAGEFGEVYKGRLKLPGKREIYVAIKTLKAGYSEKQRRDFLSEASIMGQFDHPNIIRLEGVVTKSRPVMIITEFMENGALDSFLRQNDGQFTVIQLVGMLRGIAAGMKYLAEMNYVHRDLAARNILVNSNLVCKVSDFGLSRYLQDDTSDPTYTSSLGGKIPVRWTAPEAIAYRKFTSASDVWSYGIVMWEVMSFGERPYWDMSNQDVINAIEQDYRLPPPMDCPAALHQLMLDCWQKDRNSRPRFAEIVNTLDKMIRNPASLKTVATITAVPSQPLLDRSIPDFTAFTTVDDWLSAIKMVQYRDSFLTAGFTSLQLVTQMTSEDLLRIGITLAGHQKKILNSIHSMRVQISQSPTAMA
To be noted: at 10 µM.

The target of assay [10] is T4, Ephrin type-B receptor 2 (Homo sapiens) (UniProt P29323).
T4 sequence (whole entry): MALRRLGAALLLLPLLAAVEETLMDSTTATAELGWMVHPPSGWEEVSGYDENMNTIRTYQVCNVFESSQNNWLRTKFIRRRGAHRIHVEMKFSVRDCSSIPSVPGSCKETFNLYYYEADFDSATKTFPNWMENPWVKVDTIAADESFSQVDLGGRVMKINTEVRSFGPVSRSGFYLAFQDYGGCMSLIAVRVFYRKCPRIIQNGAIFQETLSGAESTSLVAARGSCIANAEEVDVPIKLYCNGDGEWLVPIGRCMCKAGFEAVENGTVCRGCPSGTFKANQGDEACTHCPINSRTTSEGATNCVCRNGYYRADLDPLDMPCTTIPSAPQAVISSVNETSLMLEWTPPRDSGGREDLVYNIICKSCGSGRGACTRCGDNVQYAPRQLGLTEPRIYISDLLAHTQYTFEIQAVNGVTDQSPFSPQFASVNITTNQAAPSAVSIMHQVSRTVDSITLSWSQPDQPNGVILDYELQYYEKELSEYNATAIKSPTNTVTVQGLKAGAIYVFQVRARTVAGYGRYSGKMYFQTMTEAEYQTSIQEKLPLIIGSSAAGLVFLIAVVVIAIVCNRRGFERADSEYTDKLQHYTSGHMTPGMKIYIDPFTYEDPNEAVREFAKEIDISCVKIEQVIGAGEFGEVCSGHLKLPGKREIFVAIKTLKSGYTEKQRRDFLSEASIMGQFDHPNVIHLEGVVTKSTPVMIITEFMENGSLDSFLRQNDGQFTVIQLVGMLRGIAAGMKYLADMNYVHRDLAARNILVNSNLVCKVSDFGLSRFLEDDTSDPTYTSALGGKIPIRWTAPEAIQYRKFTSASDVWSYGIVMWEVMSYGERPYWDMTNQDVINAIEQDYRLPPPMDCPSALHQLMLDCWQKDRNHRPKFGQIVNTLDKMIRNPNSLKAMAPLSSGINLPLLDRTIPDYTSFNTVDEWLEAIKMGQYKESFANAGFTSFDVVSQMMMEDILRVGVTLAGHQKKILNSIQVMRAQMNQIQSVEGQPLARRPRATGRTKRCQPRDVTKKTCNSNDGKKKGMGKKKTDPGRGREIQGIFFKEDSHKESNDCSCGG
To be noted: at 1 µM.

In assay [11] the target is T4, Ephrin type-B receptor 2 (Homo sapiens). Conditions: at 10 µM.
The target of assay [12] is T5, Ephrin type-B receptor 3 (Homo sapiens) (UniProt P54753).
T5 sequence (whole entry): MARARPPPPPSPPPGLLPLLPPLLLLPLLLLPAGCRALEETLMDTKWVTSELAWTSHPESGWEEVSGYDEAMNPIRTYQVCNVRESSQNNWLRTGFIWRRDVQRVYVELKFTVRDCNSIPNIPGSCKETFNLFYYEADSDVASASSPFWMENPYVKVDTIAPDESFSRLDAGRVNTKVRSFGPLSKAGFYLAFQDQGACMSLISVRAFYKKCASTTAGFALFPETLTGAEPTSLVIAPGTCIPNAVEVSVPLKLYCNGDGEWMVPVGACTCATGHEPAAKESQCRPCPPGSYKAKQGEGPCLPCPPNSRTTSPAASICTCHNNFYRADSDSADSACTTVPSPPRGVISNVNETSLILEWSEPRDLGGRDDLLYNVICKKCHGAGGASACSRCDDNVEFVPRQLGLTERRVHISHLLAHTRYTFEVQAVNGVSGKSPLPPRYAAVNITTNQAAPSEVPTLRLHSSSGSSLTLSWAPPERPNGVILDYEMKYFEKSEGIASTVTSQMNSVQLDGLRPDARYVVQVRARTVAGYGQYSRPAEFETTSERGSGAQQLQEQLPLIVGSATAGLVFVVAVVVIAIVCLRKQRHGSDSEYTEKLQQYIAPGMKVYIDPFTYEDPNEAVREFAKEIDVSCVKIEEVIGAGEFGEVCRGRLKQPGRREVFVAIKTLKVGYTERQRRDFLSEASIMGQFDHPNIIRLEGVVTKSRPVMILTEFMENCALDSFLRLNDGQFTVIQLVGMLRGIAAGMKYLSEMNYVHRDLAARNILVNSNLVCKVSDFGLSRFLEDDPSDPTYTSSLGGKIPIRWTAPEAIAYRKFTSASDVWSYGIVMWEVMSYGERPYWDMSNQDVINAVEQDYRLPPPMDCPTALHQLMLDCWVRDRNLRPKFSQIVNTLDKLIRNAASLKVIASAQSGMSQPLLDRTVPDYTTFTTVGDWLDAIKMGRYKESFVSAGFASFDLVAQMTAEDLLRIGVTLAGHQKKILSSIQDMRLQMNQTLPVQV
To be noted: at 1 µM.

Assay [13] has as its target T5, Ephrin type-B receptor 3 (Homo sapiens). Conditions: at 10 µM.
The target in assay [14] is T6, Ephrin type-B receptor 4 (Homo sapiens) (UniProt P54760).
T6 sequence (whole entry): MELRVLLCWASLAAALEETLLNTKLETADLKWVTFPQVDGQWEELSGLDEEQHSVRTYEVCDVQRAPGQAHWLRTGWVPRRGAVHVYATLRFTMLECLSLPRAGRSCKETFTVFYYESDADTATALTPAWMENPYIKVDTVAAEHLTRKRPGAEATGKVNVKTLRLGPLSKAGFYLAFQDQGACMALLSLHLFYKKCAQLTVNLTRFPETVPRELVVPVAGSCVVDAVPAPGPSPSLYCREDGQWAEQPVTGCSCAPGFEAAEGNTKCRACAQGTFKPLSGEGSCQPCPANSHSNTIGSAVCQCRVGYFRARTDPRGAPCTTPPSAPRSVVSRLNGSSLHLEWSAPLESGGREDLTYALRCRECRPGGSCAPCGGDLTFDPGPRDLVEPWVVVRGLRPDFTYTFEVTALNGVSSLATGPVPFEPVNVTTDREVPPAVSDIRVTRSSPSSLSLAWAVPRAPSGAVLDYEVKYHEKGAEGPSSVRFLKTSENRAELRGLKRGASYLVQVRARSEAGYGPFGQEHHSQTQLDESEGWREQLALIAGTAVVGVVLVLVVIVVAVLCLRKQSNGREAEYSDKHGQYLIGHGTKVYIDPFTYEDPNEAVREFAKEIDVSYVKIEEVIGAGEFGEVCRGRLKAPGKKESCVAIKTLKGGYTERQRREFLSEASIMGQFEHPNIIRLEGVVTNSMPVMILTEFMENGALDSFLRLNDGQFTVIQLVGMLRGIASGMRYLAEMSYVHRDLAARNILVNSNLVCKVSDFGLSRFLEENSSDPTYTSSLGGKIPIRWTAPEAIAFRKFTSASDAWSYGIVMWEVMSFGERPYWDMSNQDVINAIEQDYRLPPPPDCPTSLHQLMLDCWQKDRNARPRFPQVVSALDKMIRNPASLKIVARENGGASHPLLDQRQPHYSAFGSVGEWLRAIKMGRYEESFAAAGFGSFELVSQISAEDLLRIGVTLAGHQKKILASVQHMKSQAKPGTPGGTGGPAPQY
Conditions: at 1 µM.

Assay [15] deals with T6, Ephrin type-B receptor 4 (Homo sapiens). To be noted: at 10 µM.
Assay [16] deals with Receptor tyrosine-protein kinase erbB-4 (Homo sapiens) (UniProt Q15303). Conditions: at 1 µM.
Assay [17] shares this target. To be noted: at 10 µM.
Assay [18] has as its target Focal adhesion kinase 1 (Homo sapiens) (UniProt Q05397). Conditions: at 1 µM.

Each structure is given as a SMILES string.

Sequence of Receptor tyrosine-protein kinase erbB-4 (Homo sapiens) (Q15303 whole entry): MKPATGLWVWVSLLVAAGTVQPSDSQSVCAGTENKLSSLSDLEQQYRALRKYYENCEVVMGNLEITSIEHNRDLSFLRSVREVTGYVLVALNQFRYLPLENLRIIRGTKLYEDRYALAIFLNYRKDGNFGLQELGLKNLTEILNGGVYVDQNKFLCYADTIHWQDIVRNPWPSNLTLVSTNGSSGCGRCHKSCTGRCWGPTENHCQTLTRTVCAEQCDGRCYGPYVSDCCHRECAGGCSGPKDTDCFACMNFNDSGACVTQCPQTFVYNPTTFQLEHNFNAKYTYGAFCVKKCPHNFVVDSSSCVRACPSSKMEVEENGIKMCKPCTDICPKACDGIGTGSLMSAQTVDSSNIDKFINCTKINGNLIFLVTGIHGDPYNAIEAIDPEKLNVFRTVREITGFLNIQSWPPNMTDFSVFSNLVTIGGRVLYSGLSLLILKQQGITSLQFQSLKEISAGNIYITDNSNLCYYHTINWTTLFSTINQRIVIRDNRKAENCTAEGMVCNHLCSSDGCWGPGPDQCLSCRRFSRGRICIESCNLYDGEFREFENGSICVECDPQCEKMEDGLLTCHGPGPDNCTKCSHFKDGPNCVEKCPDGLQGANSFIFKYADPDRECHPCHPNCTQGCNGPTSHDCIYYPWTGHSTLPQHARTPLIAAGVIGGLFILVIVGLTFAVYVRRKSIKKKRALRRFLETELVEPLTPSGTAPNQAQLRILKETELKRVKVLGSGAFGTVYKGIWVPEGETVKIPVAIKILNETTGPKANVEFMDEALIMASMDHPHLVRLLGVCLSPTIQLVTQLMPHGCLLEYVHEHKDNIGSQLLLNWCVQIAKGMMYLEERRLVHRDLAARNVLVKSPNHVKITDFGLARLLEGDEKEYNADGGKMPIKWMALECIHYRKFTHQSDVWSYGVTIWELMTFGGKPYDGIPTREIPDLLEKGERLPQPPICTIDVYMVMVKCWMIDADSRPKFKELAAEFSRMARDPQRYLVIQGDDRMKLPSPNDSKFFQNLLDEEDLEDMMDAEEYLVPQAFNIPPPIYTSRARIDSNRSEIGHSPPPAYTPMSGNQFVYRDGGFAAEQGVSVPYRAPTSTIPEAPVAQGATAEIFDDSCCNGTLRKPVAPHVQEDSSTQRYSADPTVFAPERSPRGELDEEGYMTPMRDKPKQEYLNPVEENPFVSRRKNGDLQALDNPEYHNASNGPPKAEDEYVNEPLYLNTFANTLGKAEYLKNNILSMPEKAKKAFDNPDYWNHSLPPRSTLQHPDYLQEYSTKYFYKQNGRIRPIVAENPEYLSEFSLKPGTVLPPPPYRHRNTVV
Sequence of Ephrin type-A receptor 7 (Homo sapiens) (Q15375 28-998 limits assumed): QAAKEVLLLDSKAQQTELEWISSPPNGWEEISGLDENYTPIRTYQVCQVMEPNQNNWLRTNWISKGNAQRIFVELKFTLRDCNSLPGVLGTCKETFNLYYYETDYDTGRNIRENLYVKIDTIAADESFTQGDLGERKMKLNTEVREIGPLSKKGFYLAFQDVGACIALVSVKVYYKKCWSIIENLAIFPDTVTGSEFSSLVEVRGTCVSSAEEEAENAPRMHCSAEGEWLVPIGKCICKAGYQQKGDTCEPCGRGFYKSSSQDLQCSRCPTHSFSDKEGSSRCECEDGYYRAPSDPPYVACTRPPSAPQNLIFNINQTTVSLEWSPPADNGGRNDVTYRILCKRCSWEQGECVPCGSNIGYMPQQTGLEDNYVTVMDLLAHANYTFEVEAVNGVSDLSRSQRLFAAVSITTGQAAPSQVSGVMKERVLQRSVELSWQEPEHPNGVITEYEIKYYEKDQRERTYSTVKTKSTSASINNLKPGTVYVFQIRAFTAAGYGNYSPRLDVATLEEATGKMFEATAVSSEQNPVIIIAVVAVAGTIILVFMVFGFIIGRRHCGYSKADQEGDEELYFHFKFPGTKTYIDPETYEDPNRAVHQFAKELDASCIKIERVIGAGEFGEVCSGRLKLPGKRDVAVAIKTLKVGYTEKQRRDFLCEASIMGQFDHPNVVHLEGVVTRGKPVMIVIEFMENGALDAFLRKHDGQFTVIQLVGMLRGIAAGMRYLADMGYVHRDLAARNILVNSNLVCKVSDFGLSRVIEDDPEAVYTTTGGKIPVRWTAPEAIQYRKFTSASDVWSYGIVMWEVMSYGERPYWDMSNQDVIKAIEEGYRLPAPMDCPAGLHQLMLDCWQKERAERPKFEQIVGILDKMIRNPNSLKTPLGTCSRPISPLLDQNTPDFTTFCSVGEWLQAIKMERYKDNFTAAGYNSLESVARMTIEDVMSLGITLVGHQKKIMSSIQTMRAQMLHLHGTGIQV
Sequence of Ephrin type-A receptor 5 (Homo sapiens) (P54756 whole entry): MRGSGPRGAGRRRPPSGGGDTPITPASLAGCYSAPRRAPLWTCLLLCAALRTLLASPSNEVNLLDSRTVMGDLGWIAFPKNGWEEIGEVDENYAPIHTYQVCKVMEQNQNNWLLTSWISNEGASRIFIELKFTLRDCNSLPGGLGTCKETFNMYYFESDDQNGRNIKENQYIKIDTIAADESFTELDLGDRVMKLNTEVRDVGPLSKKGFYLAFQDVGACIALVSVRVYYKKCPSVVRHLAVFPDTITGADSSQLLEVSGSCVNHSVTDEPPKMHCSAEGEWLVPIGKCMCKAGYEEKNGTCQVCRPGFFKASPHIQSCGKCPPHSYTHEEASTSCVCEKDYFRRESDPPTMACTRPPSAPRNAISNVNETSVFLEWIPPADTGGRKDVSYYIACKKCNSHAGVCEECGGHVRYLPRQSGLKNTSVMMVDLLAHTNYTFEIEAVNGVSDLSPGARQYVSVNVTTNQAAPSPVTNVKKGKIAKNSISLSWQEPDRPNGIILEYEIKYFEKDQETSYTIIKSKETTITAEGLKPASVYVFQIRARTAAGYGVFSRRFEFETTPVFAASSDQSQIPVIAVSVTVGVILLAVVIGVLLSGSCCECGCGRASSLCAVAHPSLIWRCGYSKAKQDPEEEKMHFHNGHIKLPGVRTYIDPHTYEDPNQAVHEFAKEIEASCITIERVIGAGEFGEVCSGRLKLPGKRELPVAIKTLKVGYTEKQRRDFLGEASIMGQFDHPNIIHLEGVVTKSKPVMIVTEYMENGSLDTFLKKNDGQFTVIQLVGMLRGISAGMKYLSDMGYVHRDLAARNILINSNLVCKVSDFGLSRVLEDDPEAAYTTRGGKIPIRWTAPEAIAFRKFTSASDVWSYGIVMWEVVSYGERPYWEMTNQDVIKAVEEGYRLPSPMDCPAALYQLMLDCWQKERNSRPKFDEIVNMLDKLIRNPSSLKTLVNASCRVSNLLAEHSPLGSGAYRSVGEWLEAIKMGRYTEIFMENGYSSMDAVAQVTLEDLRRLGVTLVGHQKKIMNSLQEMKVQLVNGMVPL
Sequence of Ephrin type-A receptor 4 (Homo sapiens) (P54764 whole entry): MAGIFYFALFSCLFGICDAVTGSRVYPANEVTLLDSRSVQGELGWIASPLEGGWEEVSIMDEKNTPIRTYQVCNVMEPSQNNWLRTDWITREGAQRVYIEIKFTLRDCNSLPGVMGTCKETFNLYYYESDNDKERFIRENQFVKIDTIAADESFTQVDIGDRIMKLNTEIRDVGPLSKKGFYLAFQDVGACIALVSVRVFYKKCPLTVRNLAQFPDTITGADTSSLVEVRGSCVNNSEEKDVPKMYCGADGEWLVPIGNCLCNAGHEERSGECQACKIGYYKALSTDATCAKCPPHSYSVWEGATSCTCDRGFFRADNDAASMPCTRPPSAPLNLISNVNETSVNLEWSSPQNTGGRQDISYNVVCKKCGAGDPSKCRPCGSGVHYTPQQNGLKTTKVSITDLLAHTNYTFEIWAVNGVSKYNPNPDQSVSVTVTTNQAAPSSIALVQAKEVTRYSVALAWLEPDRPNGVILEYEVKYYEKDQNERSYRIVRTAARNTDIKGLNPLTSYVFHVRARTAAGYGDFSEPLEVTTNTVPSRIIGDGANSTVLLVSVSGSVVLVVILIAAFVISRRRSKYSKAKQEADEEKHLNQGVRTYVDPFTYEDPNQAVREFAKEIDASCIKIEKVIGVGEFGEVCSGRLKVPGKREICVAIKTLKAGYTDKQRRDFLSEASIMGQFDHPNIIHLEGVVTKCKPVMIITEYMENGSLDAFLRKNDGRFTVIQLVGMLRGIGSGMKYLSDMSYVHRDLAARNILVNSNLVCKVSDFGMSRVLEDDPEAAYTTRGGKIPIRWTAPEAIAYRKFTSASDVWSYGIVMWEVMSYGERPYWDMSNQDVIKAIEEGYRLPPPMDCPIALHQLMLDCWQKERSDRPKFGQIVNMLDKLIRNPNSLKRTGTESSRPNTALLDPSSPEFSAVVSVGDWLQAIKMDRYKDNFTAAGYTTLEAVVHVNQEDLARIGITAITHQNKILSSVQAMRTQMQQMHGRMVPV

Broadly, the residual activity is the signal under treatment as a percentage of the control signal. For the compound `CN(C)CCCn1cc(C2=C(c3c[nH]c4ccccc34)C(=O)NC2=O)c2ccccc21`, the residual activity turned out to be 82% in [1]; 82% in assay [2]; 123% in assay [3]; 103% in assay [4]; 108% in assay [5]; 87% in [6]. In addition, the residual activity in assay [7] is 120%; in [8] it was 106%; in assay [9], 59%; in assay [10], 119%; in assay [11] it was 113%; in [12], 108% (inactive). The residual activity in assay [13] was found to be 110%; in [14], 124%; in assay [15] it was 118%; in [16] it was 113%; in assay [17], 86%; in [18], 133%.

These data come from ChEMBL document CHEMBL2218924, “A broad activity screen in support of a chemogenomic map for kinase signalling research and drug discovery” (Biochem J, 2013).
